# In PubChem BioAssay AID1159506 (National Center for Advancing Translational Sciences (NCATS), 2015):
# The full ranking holds about 59,000 sequences; the median of the read-out is about -0.00055, and the lowest 2% start at about -2. The entries come from a sample that favours the lowest values as a whole.
# Assay: Identification of proteins required for the processing of the EWS-FLI1 nascent transcript;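 note: robust z of luciferase light less the median z of siRNAs with the same seed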
# Conditions: TC32 Ewing sarcoma NR0B1-luc vs CMV-luc (EWS-FLI1 target promoter against control promoter), 48 h; screened at 20 nM (by protocol)
# Summary of the method: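 Genome-wide siRNA screen (Ambion v4.1, three siRNAs per gene, 20 nM final, RNAiMax) in Ewing sarcoma TC32 cells carrying NR0B1-promoter or CMV-promoter luciferase; OneGlo luciferase read 48 h post-transfection. Data normalized, z-score-MAD transformed and seed-adjusted.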
row,Sequence,seed-corrected z-score
1,UCAGCAAAAACAUCUCACU against OR4Q3,0.873
2,UUUAUGCUGAGUCCCAUAG against APBB1IP,-2.98
3,AAAAUAGAGGUCACCAUAC against C1orf35,0.456
4,UCUUUAUCUAGAGGCAUUC against LOC728040,-2.35
5,ACACUGUAAAGCUCGGUGC against LARP1,0.106
6,UAGGAACCAGAAAUAAUCC against ATP8A2,-0.455
7,UUUAAGAUAGGCGACACUG against LMOD3,0.0486
8,UUUCCGAUGAUGGUAACCA against OR7C2,0.217
9,ACUAGAACAAUCUGCAUCC against ZBTB1,0.122
10,AGAAGUUUUUGCUCUGUCC against DYRK4,0.321
11,UAAUUGAACUGAUCCAGUC against WDR12,-0.242
12,UAGCAUACUAUUGUCCUGC against MRPL42,0.102
13,AUACUGCCGAUAUAUCAGC against AP4S1,-0.442
14,UACCUGAAAACCUAGUUUC against TBPL1,-0.106
15,UCUGGAACUAUUUACUCGG against NEMP1,-14.8
16,UCUGUGUCCACAGAGCCGU against GPR78,-2.26
17,AAAAGGAUUGCUGAAAUGG against LOC650293,0.542
18,UCUUUGAGCAGCUUCCAGC against SOX4,-5.6
19,AAUGUAGUAAAUGCAAGUU against C3orf79,-0.0591
20,UAUGUAGUUAAGACCAUUC against IRS1,0.431
21,UUCAUUUAAAUUCUAACAC against SYNC,0.372

row,Sequence,seed-corrected z-score
1,UUCAGCAUCUUUGUCGACC against RTFDC1,-0.168
2,UUUCCCAUCAGGGUUAAGC against OR2A12,-0.365
3,GAACGACUCAGAUCCCGGA against HCRT,-12.7
4,UUAAACUCCACGUCGUCAG against SIRPB1,-0.756
5,AACGAAGCAAGCAUGGUCC against LARP6,-0.832
6,UUCGUAAGUGGUCCAGUUC against GSE1,1.07
7,UGAAGGUUCAGAGUGCAAC against ISG20L2,-0.949
8,AAUAGUUAUUUUGUUGAGC against C6orf52,-0.622
9,UCCGGUCAAACUUAGUGCC against AQR,-3.37
10,AAUGGUCUUGUUGGUCUCC against TSNARE1,-2.7
11,UUGUCUAGAAAAGUCCUGG against UMODL1,-2.58
12,UAAGCGAAUAGGAUGCGCU against YWHAEP5,-1.53
13,UAGUCGUUCUUCUACAGCC against MBIP,0.411
14,UUCCAUAUUACCGAGGUCC against ALCAM,0.291
15,AGUGGAGUUAGAUAGUUGG against KDM6A,-4.37
16,AACGAAAUAAAAGCUGUCC against CFAP69,-0.411
17,AUUGAUGUAUGACUCUUCC against DDX55,-0.91
18,UGUUGUAGAUCCAUAGUUC against KLHDC2,-4.33
19,UGUGCGAGAACAUUCCUGC against HIP1R,0.0278
20,UAUUAUCAAUGGUCCAGGG against AAGAB,0.496
21,UUCAGCUAUAAAGUAAAGC against IL18,-13

row,Sequence,seed-corrected z-score
1,UUAGGGCUUGGUAUAGAGG against ST18,0.568
2,UGCUUAACAAGAUCUGAAC against ZNF271P,-2.37
3,UGAAGUACACCUUAAAGCC against SCN4A,0.557
4,UUCAUCAAAUUGGACAUCU against ATP6V1E1,-0.95
5,AAAAUUUCAUCCAUCAAUC against NUS1,0.0341
6,UAUUGUUCUUGUCCUUUUG against TERF1,-0.319
7,AAGAUGUCUGUGGUCAUGG against PLCB2,1.04
8,UACUGGUCAAUCGCUGUUC against CEP192,-0.996
9,AAAUGUACCAAUACGUAGU against TMEM107,-2.13
10,UGACAUACUUCGUAAGUCC against ERLEC1,0.555
11,AUUUUGAACAUGUUUGCUG against NAPA,0.31
12,UAACUGUUCACCGCGUCCA against LINC01530,-0.696
13,UUCUCGUCGAGGUAGAUUU against ITM2C,0.584
14,UUCUGGUAGAAGCAUUUCC against ZNF25,-1.93
15,UCUGCUUCACCAGUUACUC against HNRNPH1,-2.08
16,AAUGUGCUUAGCGCAGGUG against LINC01530,0.0903
17,UCUUGUAGCGGAAAAGGCC against DUSP2,0.0146
18,UUUGGGACAAGGCACAAGC against PRKCDBP,0.468
19,UACAGCUAAACUGUACAGC against ORC6,-2.09
20,UUCAAUAUCAUUCCGAGGC against C6orf62,0.77
21,UGUCAAGUCGGGUUCACCC against CCDC97,-0.229

row,Sequence,seed-corrected z-score
1,UCUGGUUUUUGUACCCGCC against LOC403323,-0.673
2,UUGCAUGCAAUGGUGAGGC against S100A10,-1.4
3,UACGUUUGCUUUGCGCUCG against NR0B1,-0.672
4,UCCUCAUGUAUUUUGGUCC against ELOVL5,-0.118
5,UUAUUAUGUAUGCAUCUGG against LINC00632,-0.334
6,UUAGUCUUCCCGGAUUGCC against ADAR,0.696
7,AACGGUAGAAGCUGCAUGC against NOP58,-1.46
8,CUUGUAGCUUCUCUACAUC against LOC441347,-0.389
9,UGCAUAAUAAGUCAUGUGG against DCN,-0.34
10,AUUCUUACAAUCUAAAGGC against SUPT7L,0.435
11,UAACUUUUCCCUUAUUCAG against FAM90A3P,0.873
12,UCUUUGACAAUAUCAACAG against UBE3D,-0.267
13,UAGGAUACAUUGCUGAUGC against CASC1,-0.353
14,UUGACUAUAAGUGCGUCUC against KMT2E,-2.36
15,UCAAGGAUAAGAGAGAUUG against RORC,0.034
16,UUUAUAGUUGGUUAGGUUC against EPB42,-0.0918
17,UAUACGUAAUGAAAGUUUC against SNX7,0.211
18,UUUGUUAGGAGCUUGUAGG against C1GALT1C1,1.55
19,UUAAUAACCUCAGAAAUGG against TCTEX1D1,0.0567
20,AUCGUCCCAGUAAAUGUCC against BEST3,-0.819
21,AAAAGAUGCCCAUUCAUUG against DCDC2C,1.89
